Assay results: the antibiotic and cytotoxicity screens of Wong et al. (2023)
In all, about 39,000 compounds went through this assay and about 3,300 (8.5%) were called active. Shown is part of a subset that was picked to be rich in actives.

Test system: HepG2
Experiment: cytotoxicity call (relative viability < 0.9)
Details: 10 µM

Structure (SMILES)	cytotoxicity call
COc1ccc2c(-c3ccc(Cl)cc3)c(C)oc2c1	active
C[C@H](CO)N1C[C@H](C)[C@H](CN(C)S(=O)(=O)c2cn(C)cn2)Oc2ccc(NC(=O)CCCN(C)C)cc2CC1=O	inactive
C[C@H]1CCCCO[C@H](CN(C)S(=O)(=O)c2ccc(Cl)cc2)[C@@H](C)CN([C@@H](C)CO)C(=O)c2cc(NC(=O)c3ccccc3)ccc2O1	active
C[C@@H]1CCCCO[C@@H](CN(C)C(=O)NC2CCCCC2)[C@H](C)CN([C@H](C)CO)C(=O)c2cc(NC(=O)NC3CCCCC3)ccc2O1	inactive
COc1ccc(S(=O)(=O)N(C)C[C@@H]2OCCCC[C@H](C)Oc3ccc(NC(=O)NC4CCCCC4)cc3C(=O)N([C@@H](C)CO)C[C@H]2C)cc1	inactive
COc1ccc(CNC(=O)c2cc3c(c(-c4cccc(-c5ccc(C#N)cc5)c4)n2)[C@@H](CCO)N([S@](=O)C(C)(C)C)C3)cc1	inactive
COc1ccc2c3c([nH]c2c1)[C@@H](CO)N(CC1CCOCC1)C[C@]13CCN(CC1)C(=O)C1CCOCC1	inactive
CCCC#Cc1ccc2c(c1)O[C@@H](CN(C)S(=O)(=O)c1cccc(F)c1)[C@@H](C)CN([C@@H](C)CO)S2(=O)=O	inactive
C[C@H]1CN([C@@H](C)CO)C(=O)c2cc(C#CC3(O)CCCC3)cnc2O[C@H]1CN(C)C(=O)Cc1ccccc1	inactive
C[C@@H]1CN([C@H](C)CO)C(=O)c2cccc(NC(=O)Nc3ccccc3)c2O[C@@H]1CN(C)Cc1ccc(C(=O)Nc2ccccc2N)cc1	inactive
C[C@@H]1CN([C@H](C)CO)C(=O)CCCn2nncc2CO[C@H]1CN(C)S(=O)(=O)c1cccc(C#N)c1	inactive
C[C@H]1CCCCO[C@H](CN(C)C(=O)Nc2ccc3c(c2)OCO3)[C@@H](C)CN([C@@H](C)CO)C(=O)c2cc(NS(=O)(=O)c3ccc(Cl)cc3)ccc2O1	active
C[C@@H]1CN([C@@H](C)CO)C(=O)c2cc(NS(=O)(=O)c3cn(C)cn3)ccc2O[C@H]1CN(C)C(=O)Nc1ccc(F)cc1	inactive
CO[C@H]1C[C@@H]2CC[C@@H](C)[C@@](O)(O2)C(=O)C(=O)N2CCCC[C@H]2C(=O)O[C@H]([C@H](C)C[C@@H]2CC[C@@H](OC(=O)C(C)(CO)CO)[C@H](OC)C2)CC(=O)[C@H](C)/C=C(\C)[C@@H](O)[C@@H](OC)C(=O)[C@H](C)C[C@H](C)/C=C/C=C/C=C/1C	inactive
C[C@H]1CN([C@@H](C)CO)C(=O)c2cccc(NS(=O)(=O)c3ccc(Cl)cc3)c2O[C@@H]1CN(C)Cc1ccc(Oc2ccccc2)cc1	active
COc1ccc(C#Cc2ccc3c(c2)[C@]2(C(=O)N3)[C@H](c3ccc(OCCO)cc3)N3[C@H](c4ccccc4)[C@H](c4ccccc4)OC(=O)[C@H]3[C@@H]2C(=O)NC[C@H](O)c2ccccc2)cc1	inactive
COc1ccc(NC(=O)N(C)C[C@H]2Oc3ncc(C#CCN(C)C)cc3C(=O)N([C@@H](C)CO)C[C@H]2C)cc1	inactive
C[C@@H]1CN([C@@H](C)CO)C(=O)c2cccc(NC(=O)c3cnccn3)c2O[C@H]1CN(C)C(=O)Nc1ccc2c(c1)OCO2	inactive
